Data taken from PubChem BioAssay AID463173 (ICCB-Longwood Screening Facility, Harvard Medical School, 2010).
The campaign covered roughly 52,000 compounds. About 1,700 (3.3%) were called active. The entries come from a sample that favours actives as a whole. Unmarked numbers belong to inactive results. Cut-off read from the data, not from the text of the source: active = survival mostly below about 52% (no sharp cut-off); inactive = mostly above about 56%.

Each molecule was assayed on Wild type (assay: S. aureus survival, RN4220 and DeltatarO strains – OD600, teichoic acid synthesis inhibitors, primary screen (AID 463173)). Conditions: S. aureus RN4220 wild type/DeltatarO growth, OD600, 18 h, active compounds read low, screened at 18.75 µg/mL (by protocol).
`Cc1cccc(N2CCN(S(=O)(=O)c3ccc(F)c(C(=O)Nc4ccc(C(C)C)cc4)c3)CC2)c1C` showed a survival of 75%.
With `CC1Cn2cc(C(=O)Nc3cccc(C(F)(F)F)c3)c(=O)c3c(Cl)ccc(c32)O1` (configuration not stated) the survival was 89%.
Work on `O=C(NCc1ccccc1)C(=O)NCC(c1ccco1)S(=O)(=O)c1cccs1` (configuration not stated) yielded a survival of 70%.
In the case of `Cc1ccc(CNC(=O)c2c[nH]n3c(=O)c(Cc4ccc(Cl)cc4)c(C)nc23)cc1`, the survival is reported as -14% (active).
For `Cn1c(=O)c(=O)n(C)c2cc(NS(=O)(=O)c3ccc(Br)cc3)c(Cl)cc21`, the survival was 65%.
In the case of `COc1cccc(C2C=C(c3ccc(C)c(C)c3)Nc3nnnn32)c1OC` (configuration not stated), the survival is reported as 71%.
`Fc1ccc(Cn2c(-c3cccc(Br)c3)nc3ccccc32)cc1` gave a survival of 120%.
`COC(=O)c1ccccc1NC(=O)COC(=O)c1ccco1` showed a survival of 108%.
For `COc1ccc(-c2nc(CSCC(=O)NCCc3ccccc3)c(C)o2)cc1`, the survival was 95%.
With `COc1ccccc1C(=O)N1c2ccccc2C(C)(c2ccc(Cl)cc2)CC1(C)C` (configuration not stated) the survival was 2% (active).
With `COc1cc2ccccc2cc1C(=O)Nc1ccc2oc(-c3ccc(F)cc3Cl)nc2c1` the survival was 69%.
`O=C(NCCc1ccccc1)C1COc2ccccc2C1` (configuration not stated) was tested, and the survival was 10% (active).
Molecule `COC(=O)c1ccc(NS(=O)(=O)c2ccc3[nH]c4c(c3c2)CCCCC4)cc1` has a survival of 119%.
`COc1ccc(-c2cc(C(F)(F)F)nc(SCC(=O)NCc3ccc(F)cc3)n2)cc1` showed a survival of 90%.
Molecule `Cc1cccc(NC(=O)CN2C(=O)COc3ccc(S(=O)(=O)N4CCC(C)CC4)cc32)c1C` has a survival of 101%.
`Cc1nc2ccn(Cc3ccco3)c(=O)c2cc1C(=O)NCc1ccc(Cl)cc1` gave a survival of 60%.
In the case of `O=C(Oc1cccc2cccnc12)c1ccccc1`, the survival is reported as 1% (active).
With `O=S(=O)(c1ccccc1)c1nc(-c2cccs2)oc1SCc1ccc(F)cc1` the survival was 61%.
`COc1ccc(OCCn2cc(C(=O)C3CCCCC3)c3ccccc32)cc1` showed a survival of 31%.
`Cc1cccc(-n2c(C)nc3cc(C(=O)NCCC4=CCCCC4)ccc32)c1` was tested, and the survival was 73%.
Work on `FC(F)(F)c1ccc(-c2noc(-c3ccccc3Br)n2)cc1` yielded a survival of 89%.
Molecule `CCc1cccc(C)c1NC(=O)c1cc(S(=O)(=O)N2CCN(c3ccccc3)CC2)ccc1F` has a survival of 73%.
`O=[N+]([O-])c1ccc(S(=O)(=O)NCc2nc3cccnc3n2Cc2ccccc2Cl)cc1` was tested, and the survival was 74%.
With `O=C(Nc1ccc(N2CCOCC2)c(C(=O)O)c1)c1ccc(Br)cc1` the survival was 0% (active).
In the case of `CCOc1cccc(CC(=O)N2CCc3c([nH]c4ccccc34)C2c2ccccc2)c1OCC` (configuration not stated), the survival is reported as 81%.
In the case of `Cc1ccc(CCNC(=O)c2cc3c(=O)oc4ccccc4c3s2)cc1`, the survival is reported as 73%.
For `COCCc1nn2c(=O)cc(COC(=O)COc3ccccc3C)nc2s1`, the survival was 80%.
`CC(=O)c1cc2c(cc1N/C(=N/S(=O)(=O)c1ccc(Br)cc1)c1ccccc1)OCO2` gave a survival of 69%.
With `COCCCNC(=O)c1[nH]c2ccccc2c1Sc1ccc(C)cc1` the survival was 81%.
`O=C(Nc1ccccn1)c1ccccc1O` gave a survival of 110%.
In the case of `Cc1ccc(NC(=O)C2(c3cccs3)CCOCC2)cc1Cl`, the survival is reported as 75%.
Work on `Cc1ccc(-c2nnc(SCC(=O)N3CCCc4ccccc43)o2)cc1` yielded a survival of 65%.
`O=C(NCc1ccc2c(c1)CCN2C(=O)c1ccc(F)cc1)c1cc2ccccc2[nH]1` gave a survival of 99%.
For `O=C(c1ccc(Cl)cc1)n1nc(-c2ccco2)nc1NCc1cccs1`, the survival was 87%.
`COc1ccc(NC(=O)CC2C(=O)N(c3ccccc3)C(=O)N2C2CCCCC2)cc1` (configuration not stated) showed a survival of 70%.
In the case of `CCOC(=O)c1cnc(-c2ccccc2)nc1Nc1ccc(C)cc1`, the survival is reported as 111%.
For `COc1ccc(-n2c(=O)c3sc4ccccc4c3n(Cc3ccccc3)c2=O)cc1`, the survival was 81%.
For `CCN(CC)C(=O)c1cc(-c2ccc(Cl)cc2)on1`, the survival was 51%.
For `Cc1cc(C)cc(Nc2cc(C(=O)NCCCN(C)C3CCCCC3)c3ccccc3n2)c1`, the survival was 26% (active).
For `Cc1ccccc1Cn1c(=O)n(Cc2ccc(Cl)cc2)c(=O)c2cccnc21`, the survival was 82%.
`COc1cc(C2Nc3c(C)cc(C)cc3-c3cc(C)nn32)cc(OC)c1O` (configuration not stated) showed a survival of 97%.
`CC(C)Cn1c(/C=C/c2ccc(F)cc2)nc2ccccc21` was tested, and the survival was -12% (active).
With `O=C(Cn1c(=O)n(-c2ccc(F)cc2)c(=O)c2sc3ccccc3c21)NC1CCCCC1` the survival was 91%.
In the case of `CN(C)c1ccc(/C=C(\C#N)c2nc(-c3ccc(Cl)c(Cl)c3)cs2)cc1`, the survival is reported as 89%.
With `CCCN(CCC)C(=O)Cn1c(=O)n(Cc2ccc(C(=O)NCCc3ccc(Cl)cc3)cc2)c(=O)c2ccccc21` the survival was 113%.
`CCCCOc1ccc(C(=O)Nc2sc3c(c2C(=O)OCC)CCCCC3)cc1` was tested, and the survival was 38%.
In the case of `COc1cccc(-c2ccc3c(N)c(C(=O)c4ccc(Cl)cc4)sc3n2)c1`, the survival is reported as 39%.
For `Cc1c(-c2cccc(NC(=O)Nc3ccc(Cl)cc3)c2)nc2ncccn12`, the survival was -4% (active).
Molecule `Cc1cccc(N2CCN(C(c3ccccc3)c3nnc(-c4ccccc4Cl)o3)CC2)c1C` (configuration not stated) has a survival of 52%.
`COc1ccc(NC(=O)NC2COc3ccccc3C2)cc1Cl` (configuration not stated) was tested, and the survival was 65%.
Molecule `O=C(c1ccc2c(c1)N(Cc1ccc(Cl)cc1)C(=O)c1ccccc1S2(=O)=O)N1CCc2ccccc21` has a survival of 147%.
`O=C(COc1ccccc1Cl)N(Cc1ccco1)Cc1ccco1` gave a survival of 81%.
`Cc1ccc(C(C)C)c(OCC(=O)Nc2cccc(-c3nc4ncccc4o3)c2)c1` was tested, and the survival was 2% (active).
In the case of `COc1ccc(CCNC(=O)CSc2nc3ccccc3nc2Cc2ccc(C)cc2)cc1OC`, the survival is reported as 52%.
Work on `O=C1CC(CSc2nnnn2-c2ccccc2)=NN1` yielded a survival of 128%.
`Cc1ccc(NC(=O)c2ccc(CN3CC(=O)N4CCCCC4C3=O)cc2)cc1C` (configuration not stated) was tested, and the survival was 73%.
In the case of `CCn1cc2nc(SCc3cccc(OC)c3)n(Cc3ccc(Cl)cc3)c(=O)c2n1`, the survival is reported as 10% (active).
